High-throughput results (PubChem BioAssay)
Only some compounds are listed: those with a hit (about 19% of all), similar ones and a draw of the others.
HT1080 IDH1KD tx: toxicity to HT-1080 IDH1 knockdown cells (counter line); HT-1080 IDH1 knockdown viability, ATP luminescence, 48 h; Potency, µM (titrated, usually from 46.1 µM), without a hit: top-dose activity, negative = toxicity, hits mostly cytotoxic; hit rate 2% among 360,000; AID 686971;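 note: potency is the fitted concentration of half-maximal effect; 0% = DMSO wells and -100% = cell-free medium wells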
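HT-1080-IDH1KD cells (IDH1 knocked down), 750/well in RPMI with 5% FBS, treated with compound 48 h at 37 degrees C. Viability by CellTiter-Glo luminescence, normalised to DMSO and no-cell wells; concentration-response curves classed.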
HT1080NT lethal: kills 2HG-producing HT-1080-NT fibrosarcoma cells; HT-1080-NT fibrosarcoma viability, CellTiter-Glo ATP luminescence, 48 h; Potency, µM (doses to about 46.1 µM), for the others: at the top dose activity, negative = less viability, hits mostly cytotoxic; hit rate 1.6% among 360,000; AID 686970;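 note: NT is the 2HG producing partner of a matched IDH1 knockdown line; potency is the fitted concentration of half-maximal effect; 0% = DMSO-treated cells and -100% = media-only wells without cells; nearly all actives have a fitted effect of over 55% in size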
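Compounds were tested in concentration-response format on HT-1080-NT cells for 48 hours at 37 degrees C. Cell viability came from CellTiter-Glo luminescence; curves were classified by r2, response magnitude and activity.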
TDP1 cell CPT: DT40-hTDP1 cell growth loss with CPT. chicken DT40 Tdp1-/-;hTDP1 cells + 20 nM CPT, ATP luminescence, 48 h. Potency, µM (top dose mostly 46.2 µM), inactives show at the highest dose activity change, negative = growth inhibition, actives largely listed as inhibitors. hit rate 12% among 420,000. AID 686979; note: potency is the fitted concentration of half-maximal effect; nearly all actives have a fitted effect of over 55% in size
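Chicken DT40 Tdp1-/- cells stably complemented with human TDP1 were seeded at 400 cells/well in medium containing 20 nM camptothecin, exposed to pin-transferred compounds, and grown at 37 °C for at least 48 hr. Viability was read as ATP luminescence.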
TDP1 cell noCPT: qHTS for Inhibitors of human tyrosyl-DNA phosphodiesterase 1 (TDP1): qHTS in cells in absence of CPT; Potency, µM (doses to about 46.2 µM), inactives show at the top dose activity change, negative = growth inhibition, actives largely listed as inhibitors; DT40 Tdp1-/- hTDP1 cells, no CPT, ATP luminescence, 48 h; hit rate 15% among 420,000; note: potency is the fitted concentration of half-maximal effect; nearly all actives have a fitted effect of over 55% in size
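DT40 Tdp1-/-;hTDP1 cells, no CPT (DMSO vehicle only), 400 cells/well; compounds pin-transferred; ≥48 hr, 37 °C; CellTiter-Glo 30 min RT dark, luminescence read.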
IL1B secr inh: inhibitors of inflammasome signaling (IL-1 beta secretion). THP-1 LPS/ATP IL-1B secretion, AlphaLISA, 16 h; stronger effect = lower value. activity change, % at 57.5 µM. hit rate 4.7% among 360,000; in the data active = activity change below about -50%; inconclusive = mostly about -30% to -49%
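Secreted IL-1B measured by AlphaLISA bead assay after 16 h compound exposure of THP-1 cells; compounds (final up to 57.5 uM) added 1 h before LPS (250 ng/mL) and ATP (1.25 mM) stimulation; lower signal means less secretion.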
The depositor's hits bear a star; ! = not confirmed by another sample; [ ] = another dose, or the depositor's remark. Unless noted, calls come from the whole dose curve; as a rule, active = well fitted curve in the direction sought with a large enough effect; inconclusive = small, poorly fitted or top-dose-only effect, or another doubt; inactive = no such curve, though single readings can be large; an effect the other way counts as inactive or inconclusive. Unless noted, % is set by controls: 0 for no effect and ±100 for the full control effect.

Results for CCc1nn(CCCC(=O)NCc2ccccc2Br)c(=O)c2cc3occc3n12 ?
HT1080 IDH1KD tx: 8%; HT1080NT lethal: -1%; TDP1 cell CPT: inconclusive; TDP1 cell noCPT: inconclusive; IL1B secr inh: -8

Results for O=C(CCc1nnc2n(Cc3ccc(Cl)cc3)c(=O)c3ccccc3n12)N1CCN(c2ccccn2)CC1 ?
HT1080 IDH1KD tx: 0%; HT1080NT lethal: 17%; TDP1 cell CPT: 21µM*; TDP1 cell noCPT: 21µM*

What do the screens show for `COc1ccccc1-c1cnc(C(O)c2ccc(C)cc2)[nH]1` (stereo not given)?
HT1080 IDH1KD tx: -18%; HT1080NT lethal: -6%; TDP1 cell CPT: -27%; TDP1 cell noCPT: 18µM*; IL1B secr inh: 0

What do the screens show for `O=S(=O)(c1ccccc1)c1nc(-c2cccs2)oc1N1CCCCC1`?
TDP1 cell CPT: 29µM*; TDP1 cell noCPT: inconclusive

Results for CCOc1ccc(C2NC(=O)Cc3cc(OC)c(OC)cc32)cc1 (stereo not given) ?
HT1080 IDH1KD tx: -1%; HT1080NT lethal: -14%; TDP1 cell CPT: 2%; TDP1 cell noCPT: -25%; IL1B secr inh: 12

How did NC(=O)c1ccc(NC(=O)COC(=O)c2ccc(Br)o2)cc1 do in these assays?
HT1080 IDH1KD tx: -2%; HT1080NT lethal: 5%[9.24 µM]; TDP1 cell CPT: -5%; TDP1 cell noCPT: -2%; IL1B secr inh: -9

Results for O=C(Nc1nc2n(n1)C(c1ccc(F)cc1)C=C(c1ccc(Cl)cc1)N2)c1ccc([N+](=O)[O-])cc1 (stereo not given) ?
TDP1 cell CPT: 5.8µM*; TDP1 cell noCPT: 5.2µM*

Results for O=Cc1cnc2ccccc2c1-c1ccccc1 ?
HT1080 IDH1KD tx: 2%; HT1080NT lethal: -14%; TDP1 cell CPT: inconclusive; TDP1 cell noCPT: 23µM*; IL1B secr inh: 33

What do the screens show for `Cc1cc(C[n+]2ccccc2)c2nsnc2c1`?
HT1080 IDH1KD tx: -23%; HT1080NT lethal: inconclusive; TDP1 cell CPT: inconclusive; TDP1 cell noCPT: 22µM*; IL1B secr inh: -4

How did COc1ccc(-c2nnc(Nc3nc4c(OC)cccc4s3)o2)cc1 do in these assays?
HT1080 IDH1KD tx: inconclusive; HT1080NT lethal: inconclusive; TDP1 cell CPT: 5.2µM*; TDP1 cell noCPT: 18µM*; IL1B secr inh: 104

What do the screens show for `CCOC(=O)c1c(-c2ccco2)csc1NC(=O)CSc1nnc(N)s1`?
HT1080 IDH1KD tx: inconclusive; HT1080NT lethal: inconclusive; TDP1 cell CPT: inconclusive; TDP1 cell noCPT: inconclusive; IL1B secr inh: 40

What do the screens show for `COc1cccc(C(=O)Nc2nc3ccccc3s2)c1`?
HT1080 IDH1KD tx: -11%; HT1080NT lethal: -7%; TDP1 cell CPT: -6%; TDP1 cell noCPT: -7%; IL1B secr inh: 0

Results for CCOC(=O)C(=O)Nc1cc(C)on1 ?
HT1080 IDH1KD tx: 12%; HT1080NT lethal: 5%; TDP1 cell CPT: 0%; TDP1 cell noCPT: -1%; IL1B secr inh: 0

How did CC1=Nc2cc(C(=O)NC3CCCC3)ccc2Sc2ccc(Cl)cc21 do in these assays?
TDP1 cell CPT: 0.82µM*; TDP1 cell noCPT: 0.58µM*

How did CCOc1cc(NS(=O)(=O)c2ccc(Cl)cc2)c(OCC)cc1NC(=O)CC(C)C do in these assays?
HT1080 IDH1KD tx: inconclusive; HT1080NT lethal: inconclusive; TDP1 cell CPT: 22µM*; TDP1 cell noCPT: 18µM*; IL1B secr inh: -14

Results for CC(C)Oc1cc(F)ccc1-c1cc(C(=O)NCc2ccccc2)[nH]n1 ?
HT1080 IDH1KD tx: -1%; HT1080NT lethal: 3%; TDP1 cell CPT: -1%; TDP1 cell noCPT: -32%; IL1B secr inh: -26

How did Cc1cccc(N2CCN(C(=O)COc3ccc4c(C)cc(=O)oc4c3C)CC2)c1C do in these assays?
HT1080 IDH1KD tx: inconclusive; HT1080NT lethal: -29%; TDP1 cell CPT: 13µM*; TDP1 cell noCPT: 15µM*; IL1B secr inh: inconclusive

What do the screens show for `O=C(c1cccc(NS(=O)(=O)c2ccc(Br)cc2)c1)N1CCCCC1`?
HT1080 IDH1KD tx: 3%; HT1080NT lethal: 3%; TDP1 cell CPT: 5%; TDP1 cell noCPT: -1%; IL1B secr inh: 24

What do the screens show for `O=C(NC1CCS(=O)(=O)C1)/C(=C/c1ccco1)NC(=O)c1ccccc1` (stereo not given)?
HT1080 IDH1KD tx: 6%; HT1080NT lethal: 20%; TDP1 cell CPT: -5%; TDP1 cell noCPT: 2%; IL1B secr inh: 4

Results for CC(=O)c1c(N2CCN(c3ccc(F)cc3)CC2)nc(=S)n(Cc2ccccc2)c1C ?
HT1080 IDH1KD tx: -25%; HT1080NT lethal: -18%; TDP1 cell CPT: inconclusive; TDP1 cell noCPT: inconclusive; IL1B secr inh: inconclusive

What do the screens show for `COc1cc(/C=N/N(C)c2ccccc2)cc(Cl)c1O`?
HT1080 IDH1KD tx: inconclusive; HT1080NT lethal: inconclusive; TDP1 cell CPT: inconclusive; TDP1 cell noCPT: inconclusive; IL1B secr inh: 0

Results for CC(C)NC[C@H](O)c1ccc(O)c(O)c1 ?
HT1080 IDH1KD tx: 5%; HT1080NT lethal: 8%; TDP1 cell CPT: 4.7µM*!; TDP1 cell noCPT: 8.4µM*!; IL1B secr inh: -21

Results for O=C(Cn1cncn1)N1CCOc2ccc(CN3CCN(c4ccccc4)CC3)cc2C1 ?
TDP1 cell CPT: 14%[9.04 µM]; TDP1 cell noCPT: 3%

Results for O=C(CSCC(=O)N1CCCCC1)Nc1nc(-c2ccccc2)c(-c2ccccc2)s1 ?
HT1080 IDH1KD tx: inconclusive; HT1080NT lethal: -29%; TDP1 cell CPT: 18µM*; TDP1 cell noCPT: 16µM*; IL1B secr inh: 22

What do the screens show for `CC(C)N(Cc1ccccc1)C(=O)COC(=O)C1CCCCC1`?
HT1080 IDH1KD tx: 7%; HT1080NT lethal: 2%; TDP1 cell CPT: 5%; TDP1 cell noCPT: -5%; IL1B secr inh: 6

What do the screens show for `Cc1cccc2cc3ccccc3nc12`?
HT1080 IDH1KD tx: 8%; HT1080NT lethal: 23%; TDP1 cell CPT: inconclusive; TDP1 cell noCPT: inconclusive; IL1B secr inh: 1
